The results in this text go back to PubChem BioAssay AID463173 (ICCB-Longwood Screening Facility, Harvard Medical School, 2010).

Out of some 52,000 compounds screened, about 4,300 (8.3%) were called active. What follows is part of a selection rich in actives, with near analogues and random picks from the rest. Unmarked numbers belong to inactive results. No stated cut-off is given here; in the data, active means survival mostly below about 52% (no sharp cut-off); inactive means mostly above about 56%.

This assay has as its system DeltatarO mutant. Nature of the assay: growth inhibition of S. aureus wild type versus tarO mutant, primary screen, teichoic acid synthesis inhibitors, RN4220, OD600 (AID 463173). Conditions: OD600, 18 h, stronger effect = lower value, screened at 18.75 µg/mL (by protocol).
In the case of `O=C(O)c1cc(-n2c(/C=C\c3ccc(F)cc3)nc3ccccc3c2=O)ccc1Cl`, the survival was 94%.

Take `COCCNC(=O)Cn1nc(N2CCN(c3ccccc3OC)CC2)ccc1=O`: the survival was 94%.

With `O=C(Cn1c(=O)n2nc(-c3cccc(F)c3)nc2c2ccccc21)N1CCN(c2ccccc2F)CC1`, the survival is 116%.

Turning to `CCOc1ccc(NC(=O)Cn2cc(C(=O)c3ccc(C)c(C)c3)c(=O)c3cc(OC)c(OC)cc32)cc1`, the survival is 95%.

For the molecule `Cc1ccc(C)c(NC(=O)c2ccc3c(c2)CCN3S(=O)(=O)c2ccccc2)c1`, the survival was 40% (active).

As for `CCOc1ccc(CCNC(=O)c2ccc(Cn3c(=O)c4cccn4c4cccnc43)cc2)cc1`, the survival was 93%.

`CCOc1cccc(CC(=O)N2CCc3c([nH]c4ccccc34)C2c2ccc(SC)cc2)c1OCC` (stereo unspecified): the survival was 107%.

Consider `COc1ccc(C(=O)n2nc(N)c3cc4ccc(C)cc4nc32)cc1OC`, for which the survival is 94%.

With `CCOC(=O)c1cccc(NC(=O)Cn2c(CC(=O)N3CCCC3)nc3ccccc32)c1`, the survival is 83%.

For the molecule `COc1ccc2c(c1)c1c(c(=O)n(CCc3ccccc3)c(=O)n1Cc1cccc(C)c1)n2C`, the survival is 70%.

For the molecule `CCOC(=O)c1c(S(=O)(=O)N2CCCC(C(=O)NCc3ccccc3Cl)C2)c(C)n(C)c1C` (stereo unspecified), the survival is 122%.

For `COc1ccc(NC(=O)Nc2nnc(C)s2)cc1`, the survival is 91%.

With `CCOC(=O)c1cnc(NCc2ccccc2OC)c2ccccc12`, the survival was 89%.

For `Cc1ccc(C)c(NC(=O)CSc2ncc3c(n2)-c2ccc(Cl)cc2N(C)S3(=O)=O)c1`, the survival was 74%.

As for `CCOc1cc(C2NC(=O)c3c(sc4c3CCN(C)C4)N2)ccc1OC(=O)c1ccc(F)cc1` (stereo unspecified), the survival was 56%.

For `O=c1nc2sc3ccccc3n2c(=O)n1-c1ccc(Cl)c(Cl)c1`, the survival was 22% (active).

As to `CCc1cccc(C)c1NS(=O)(=O)c1c(C(=O)N2CCCCCC2)c(C)n(C)c1C`, the survival was 101%.

On to `O=C(Nc1ccc(Cl)cc1)C1CCC(CNS(=O)(=O)c2ccc(Br)s2)CC1` (stereo unspecified), for which the survival was 86%.

With `CCOc1cccc(C(=O)Nc2c(C(=O)c3ccc(OC)cc3)oc3ccccc23)c1`, the survival was 28% (active).

For `COC(=O)c1ccccc1NC(=O)Cn1c(=O)n(CCCCC(=O)NCc2ccc3c(c2)OCO3)c(=O)c2ccccc21`, the survival was 67%.

In the case of `CC(C)CCn1c(/C=C/c2ccccc2)nc2ccccc21`, the survival was -1% (active).

Regarding `O=C1CSC(=Nc2cccc(C(=O)O)c2)N1`, the survival was 82%.

For the molecule `Cc1cc(Oc2c(C(F)(F)F)oc3c(CN4CCC(C)CC4)c(O)ccc3c2=O)cc(C)c1Cl`, the survival was 70%.

Regarding `CCC(=O)C1C(=O)CC(C)(C)CC1=O`, the survival is 103%.

`CCOc1ccccc1NC(=O)NCCn1c(=O)oc2ccc(C)cc21`: the survival is 71%.

On to `COc1cc(C(=O)Nc2ccc3oc(-c4ccc(C)c(Br)c4)nc3c2)cc(OC)c1OC`, for which the survival is 93%.

As to `CCn1cc(C(=O)NCCc2ccc(Cl)cc2)c(=O)c2cc(S(=O)(=O)N3CCc4ccccc4C3)ccc21`, the survival is 54% (active).

With `Cn1cc(S(=O)(=O)c2ccc(Cl)cc2)c(=O)c2cc(F)c(N3CCCC3)cc21`, the survival is 73%.

As for `CCCCOc1ccccc1Cn1c(=O)sc2ccccc21`, the survival was -2% (active).

With `CCOC(=O)c1ccc(N2CCN(c3cccc(OC)c3)CC2)c(NC(=O)Nc2ccc(OCC)cc2)c1`, the survival was -5% (active).

For the molecule `CCCc1cc(=O)[nH]c(Nc2cc(Cl)ccc2OC)n1`, the survival was 68%.

Regarding `COc1cccc(-n2cc(C(=O)NCc3ccccc3OC)c3ccccc3c2=O)c1`, the survival was 72%.

As to `COc1cc2ccccc2cc1C(=O)Nc1ccc2oc(-c3ccc(F)cc3Cl)nc2c1`, the survival was 59%.

Turning to `CC(C)c1ccc(NC(=O)Cn2cc(S(=O)(=O)Cc3cccc(Cl)c3)c3ccccc32)cc1`, the survival is 76%.

`Cc1ccc(OCC(=O)Nc2ccc3nc(SCC(=O)N4CCOCC4)sc3c2)cc1`: the survival was 86%.

In the case of `Cc1cccc(CSc2ccc3nnc(CCNS(=O)(=O)c4ccccc4)n3n2)c1`, the survival was 68%.

With `Cc1ccc(Cl)cc1NC(=O)/C(C#N)=C\c1cn(Cc2ccc(F)cc2)c2ccccc12`, the survival was 98%.

As for `COc1cc(C(=O)Nc2ccc3nn(-c4ccc(F)cc4)nc3c2)cc(OC)c1OC`, the survival is 45% (active).

As for `CCC1CN(C(=O)Nc2cc(C)ccc2OC)c2cc(Cl)ccc2O1` (stereo unspecified), the survival is 44% (active).

As for `COc1ccccc1-c1ccnc2c(-c3ccc(Br)cc3)c(C)nn12`, the survival was 94%.

`Cc1ccccc1C(=O)NCC(c1cccnc1)N1CCc2ccccc21` (stereo unspecified): the survival was 44% (active).

Turning to `CC1CCC(NC(=O)CN2CCC(n3nnc4ccccc43)CC2)CC1` (stereo unspecified), the survival was 76%.

Turning to `CC(C)(C)NC(=O)c1cccc(NC(=O)c2ccco2)c1`, the survival was 101%.

For the molecule `CC(C)CC1CC(C)(C(=O)CSc2n[nH]c(-c3ccccc3)n2)OC1=O` (stereo unspecified), the survival was 80%.

Consider `COc1ccc(C)cc1NC(=O)CN1C(=O)COc2ccc(S(=O)(=O)N3CCOCC3)cc21`, for which the survival is 98%.

In the case of `CN1c2ccc(Cl)cc2-c2nc(SCC(=O)NCc3ccc(F)cc3)ncc2S1(=O)=O`, the survival was 117%.

With `NC(CC(=O)OC1CCCCC1)C(=O)OC1CCCCC1` (stereo unspecified), the survival was 89%.

`COC(=O)c1cc2sccc2n1Cc1ccc(F)cc1`: the survival was 124%.

In the case of `Cc1ccccc1OCCCCn1nnc2sc3c(c2c1=O)CCC(C)C3` (stereo unspecified), the survival was 65%.

In the case of `Cc1ccc(-c2nnn(CCC(=O)NC(C)(C)C)n2)cc1`, the survival is 91%.

As to `Cc1cc(=O)n(Cc2c(F)cccc2Cl)c2c1c(C)nn2-c1cccc(F)c1`, the survival was 77%.

As to `Cc1nc(-c2ccc(S(=O)(=O)N3CCN(c4cccc(C(F)(F)F)c4)CC3)cc2)co1`, the survival is 67%.

`CCCCC(CC)CNC(=O)CN(C)S(=O)(=O)c1ccc2c(c1)c(=O)n(C)c(=O)n2C` (stereo unspecified): the survival was 73%.

In the case of `CCOc1ccc(-c2ncnn2-c2sc3c(c2C#N)CCCCC3)cc1`, the survival was 5% (active).

In the case of `COc1ccc(C2CC(=O)c3cc(-c4nc(-c5ccc(C)cc5)cs4)c(=O)[nH]c3C2)cc1` (stereo unspecified), the survival is 76%.

On to `CCN(C(=O)c1cc2c(s1)-c1c(C)cccc1OC2)c1ccccc1F`, for which the survival is 97%.

As to `O=C(Cn1ncc2c3ccccc3n(Cc3ccc(Cl)cc3)c2c1=O)N1CCCCCC1`, the survival is 84%.

`COCCCNC(=O)CSc1nc2nc(C)c(Cc3ccccc3Cl)c(C)n2n1`: the survival was 61%.

On to `CCc1cnc2c(c1SC(C(C)=O)C(=O)N(C)C)c(=O)n(C)c(=O)n2C` (stereo unspecified), for which the survival was 95%.

In the case of `Cc1ccc(CN(Cc2ccco2)c2cnc(S(C)(=O)=O)nc2C(=O)Nc2ccc(Br)cc2)o1`, the survival is 105%.

On to `Cc1ccc(-c2nn(CC(=O)Nc3cccc(C(F)(F)F)c3)c(=O)c3ccccc23)cc1`, for which the survival was 31% (active).
